Vaccinia mCherry: qHTS for Stage-Specific Inhibitors of Vaccinia Orthopoxvirus: mCherry Reporter Primary qHTS; Potency, µM (highest dose often 36.5 µM), usual class: inhibitors; Vaccinia virus mCherry reporter infection, fluorescence; 310,000 tested, 0.63% active; calls by dose curve; tested in A549 cells; also: nearly all actives have a fitted effect of over 35% in size
Vaccinia Venus: qHTS for Stage-Specific Inhibitors of Vaccinia Orthopoxvirus: Venus Reporter Primary qHTS. Vaccinia virus Venus reporter expression, fluorescence. Potency, µM (titrated, usually from 36.5 µM), usual class: inhibitors. 330,000 tested, 0.46% active. AID 720580, 2013; calls by dose curve; tested in A549 cells; also: nearly all actives have a fitted effect of over 30% in size
HCV inh: qHTS Assay for Inhibitors of Hepatitis C Virus (HCV) | Huh7.5.1 HCVcc-Cre infection, luciferase reporter, 44 h | Potency, µM (series often up to 41.8 µM), actives largely listed as inhibitors | 340,000 tested, 3.4% active; active = well fitted inhibition curve with a large enough effect; inconclusive = small, poorly fitted or top-dose-only effect, or another doubt; inactive = no such curve, though single readings can be large or run the other way
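Whole-lifecycle infectious HCVcc-Cre system; cells 1,000/well, compound then virus (~0.5 moi) added 4 h after plating, 44 h culture. Luciferase read 15 sec following 15 min substrate incubation, room temp.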
HCMV inh: qHTS Assay for inhibitors of the human cytomegalovirus (HCMV). 410,000 tested, 4.5% active. activity change, negative = inhibition, % at 57.5 µM. HFF cells, HCMV-luciferase reporter, 72 h; stronger effect = lower value; in the data active = activity change below about -60%; inconclusive = no clear call, values can overlap the other calls; inactive = above about -39%
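Two-dose cell screen: HFF monolayers treated with compounds and infected with luciferase-expressing HCMV at 1 PFU/cell, 72 h at 37C, then lysed for luciferase measurement.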
FMDV antiviral: High Throughput Screening for Foot and Mouth Disease Virus Antivirals. FMDV antiviral cell-based qHTS. Potency, µM (highest dose often 57.9 µM), most hits filed as inhibitors. 410,000 tested, 1.2% active; calls by dose curve; tested in HEK293T cells; also: read-out not given here; nearly all actives have a fitted effect of over 45% in size
Each line names hits and unclear results; the compound was inactive in the other large screens. Shown are actives, neighbours in structure and some others; about 7.3% of the full set was active somewhere.

CCOc1ccc(NC(=O)Cc2csc(COc3cccc(C)c3)n2)cc1	none (no result: HCV inh)
CC(=NNC(=S)Nc1ccccc1)c1ccccn1	Vaccinia mCherry inconclusive, Vaccinia Venus inconclusive, HCMV inh -98 (no result: HCV inh)
O=C(O)c1ccccc1C(=O)Nc1ccc(Oc2cccc(C(F)(F)F)c2)nc1	FMDV antiviral 3.2µM
COc1ccc(CNS(=O)(=O)c2cc(C(=O)Nc3cc(Cl)cc(Cl)c3)ccc2F)cc1	HCMV inh -78 (no result: HCV inh)
O=C(N/N=C/c1ccc([N+](=O)[O-])o1)c1cc(-c2cccc(Br)c2)nc2ccccc12	HCV inh 10µM, HCMV inh -70
CN(C)c1ccc(/C=N/NC(=O)C[n+]2ccccc2)cc1	FMDV antiviral 2.8µM
CC[n+]1c(/C=C/N(C)c2ccccc2)oc2ccccc21	HCV inh inconclusive, HCMV inh -97, FMDV antiviral inconclusive
CCCCNC(=O)c1nc(C2CCN(S(=O)(=O)c3ccccc3C(F)(F)F)CC2)oc1-c1ccccc1	none (no result: HCV inh)
COC(=O)C[C@@H]1CC[C@H](NC(=O)CC2CC2)[C@@H](CO)O1	HCMV inh inconclusive (no result: HCV inh)
O=C(N/N=C/c1c(O)ccc2ccccc12)C(=O)N1CCCC1	Vaccinia mCherry inconclusive, Vaccinia Venus inconclusive, HCMV inh -75 (no result: HCV inh)
O=C(Cc1cccs1)Nc1ccc(C(=O)O)cc1	HCMV inh -77 (no result: Vaccinia mCherry)
COc1cccc(NC(=O)C(=O)NCCC2CCCCN2S(=O)(=O)c2ccccc2)c1 (configuration not stated)	HCV inh 3.98µM
O=c1cc(-c2ccccc2)n2c(SCc3ccccc3Cl)nnc2[nH]1	none (no result: HCV inh)
N#C/C(=C\c1cccc([N+](=O)[O-])c1)C(=O)NCc1ccc(Cl)cc1	HCMV inh -98, FMDV antiviral inconclusive
CCC1=C(OC(=O)N(CC)CC)N2C(=O)OC(=NCc3ccccc3)[C@]2(C)[C@H]2C1=CC[C@H]1C(=O)N(c3ccccc3)C(=O)[C@H]12	none
CCCN1CCc2nc(SCC(=O)Nc3ccc(C)c(Cl)c3)[nH]c(=O)c2C1	none
COc1ccc(NC(=O)CC2SC(N3CCCC3)=NC2=O)cc1Cl (configuration not stated)	none (no result: Vaccinia mCherry, Vaccinia Venus)
Clc1ccccc1-c1cc(NCc2ccccc2)ncn1	none (no result: Vaccinia mCherry, Vaccinia Venus, HCV inh, HCMV inh)
O=[N+]([O-])c1ccc(Cl)c(/C=N/Nc2nc(N3CCOCC3)nc(N3CCOCC3)n2)c1	HCV inh inconclusive (no result: Vaccinia mCherry, Vaccinia Venus)
Fc1ccc2nc(-c3ccccc3)ccc2c1	none (no result: HCV inh)
COc1ccc(S(=O)(=O)N2CCOC2CNC(=O)C(=O)NCCc2ccc(OC)c(OC)c2)cc1 (configuration not stated)	HCV inh inconclusive, HCMV inh -67.7, FMDV antiviral inconclusive
COc1ccc(C2=NNC(=Nc3cc(S(=O)(=O)N(C)C)ccc3C)SC2)c(OC)c1	HCV inh 12.6µM, HCMV inh -97.5, FMDV antiviral inconclusive (no result: Vaccinia mCherry, Vaccinia Venus)
O=C(c1ccc(-c2ccccc2)c(F)c1)C1CCCN(CCO)C1 (configuration not stated)	HCV inh 11µM
COc1cc(CNc2ccc3[nH]c(=O)[nH]c3c2)ccc1OCc1cccc(C)c1	Vaccinia mCherry inconclusive, Vaccinia Venus inconclusive, HCV inh 6.31µM, HCMV inh -66.1
COCC1CCCN(Cc2ccc3c(c2)CN(C(=O)c2sc(C)nc2C)CCO3)C1 (configuration not stated)	none (no result: HCV inh, HCMV inh)
Fc1cccc(/C=C2\CCCC3=C2NC(=S)NC3c2cccc(F)c2)c1 (configuration not stated)	HCV inh 8.91µM (no result: Vaccinia mCherry, Vaccinia Venus)
Cc1cccc(NC(=O)c2oc3ccccc3c2NC(=O)c2cc(=O)c3ccc(C)cc3o2)c1	none (no result: HCV inh)
CCOc1ccc(S(=O)(=O)N2CCC(N3CCN(Cc4ccc(F)cc4)C(=O)C3=O)CC2)cc1	Vaccinia mCherry inconclusive (no result: HCV inh)
CCOC(=O)Cc1nn(C(C)C)c(=O)c2ccccc12	none
CCOc1ccc(S(=O)(=O)N2CCCCC2)cc1NC(=O)C1COc2ccccc2O1 (configuration not stated)	HCV inh 10µM, FMDV antiviral inconclusive
CCOc1ccc(NC(=O)c2ccc(NC(=O)CCS(=O)(=O)c3cccs3)cc2)cc1	none (no result: HCV inh)
O=C(COC(=O)CCCC1=NS(=O)(=O)c2ccccc2N1)Nc1ccccc1	none
Cc1[nH]c2ccccc2c1/C=C/c1nc2ccccc2c(=O)[nH]1	Vaccinia mCherry 13µM, Vaccinia Venus inconclusive
Cc1c(C(=O)OCCOc2ccccc2)[nH]c2c1C(=O)CC(c1ccccc1Cl)C2 (configuration not stated)	Vaccinia mCherry inconclusive, HCMV inh -86, FMDV antiviral inconclusive (no result: HCV inh)
Cc1ccc(-c2noc(-c3ccc(N4CCCC4)c([N+](=O)[O-])c3)n2)cc1	HCMV inh inconclusive (no result: HCV inh)
CCOC(=O)c1c(NC(=O)Cc2cccs2)sc(C(=O)NC2CCCC2)c1C	none
CC(Sc1nnc(C2CC2)n1C1CC1)C(=O)c1ccc(Br)cc1 (configuration not stated)	HCMV inh -62.1
CC1=C(C(=O)OCc2ccccc2)C(c2ccccc2Cl)NC(=O)N1C (configuration not stated)	HCV inh inconclusive, FMDV antiviral 18µM
COc1ccccc1OCc1ccc(C(=O)NC(C)(C)C)o1	HCV inh inconclusive, FMDV antiviral inconclusive (no result: Vaccinia mCherry)
O=C(CCC(=O)N/N=C/c1ccco1)N/N=C/c1ccco1	none
Cc1cc2c(cc1C)CSC(c1ccc3ccccc3c1O)SC2	none (no result: Vaccinia mCherry, Vaccinia Venus)
N#Cc1cc2c(nc1SCC(=O)Nc1ccc(F)c(Cl)c1)C1CCN2CC1	none (no result: HCV inh)
CCCCC(=O)Nc1nc(-c2ccc(S(=O)(=O)N3CCOCC3)cc2)cs1	HCV inh inconclusive, HCMV inh -90, FMDV antiviral inconclusive
CC(C)Cc1ccc(C(C)/C=C2/CCC(CN3CCCCC3)C2=O)cc1 (configuration not stated)	HCV inh inconclusive, FMDV antiviral 40µM
CCC(CC)c1nn2c(=O)cc(COc3ccc(NC(=O)c4ccc(C)cc4)cc3)nc2s1	none (no result: HCV inh)
COc1ccc(-c2nc(S(=O)(=O)c3ccc(C)cc3)c(NCc3ccccc3)o2)cc1	none (no result: HCV inh)
O=C(Cn1c(=O)n(-c2ccc(F)cc2)c(=O)c2sc3ccccc3c21)N1CCCC1	none (no result: HCV inh)
CCOc1cccc(C(=O)Nc2ccccc2C(=O)N2CCN(C)CC2)c1	none
N#Cc1ccc(COC(=O)c2cnc3ccccc3n2)cc1	none
CCn1c(/C=C/N(C)c2ccccc2)[n+](CC)c2ccc(Cl)cc21	HCV inh 32µM, HCMV inh -94 (no result: FMDV antiviral)
O=[N+]([O-])c1cccc(-c2nc3ccc([N+](=O)[O-])cc3[nH]2)c1	HCV inh 14.1µM (no result: Vaccinia mCherry, Vaccinia Venus)
CC1=C(C(=O)Nc2cccc(C(F)(F)F)c2)C2(CCCCCC2)OC1=O	none (no result: HCV inh)
CN1CCN(C2=C(Cl)C(=O)C(c3cnc(N4CCCCC4)s3)=C(Cl)C2=O)CC1	FMDV antiviral inconclusive (no result: HCMV inh)
COc1ccc(CNC(=O)c2nc(S(=O)(=O)Cc3ccccc3)ncc2Cl)cc1	HCV inh inconclusive, HCMV inh -95, FMDV antiviral 22µM
COc1ccccc1C(=O)N(Cc1nc(-c2ccc(Cl)cc2)no1)C(C)C	HCV inh 11.2µM, FMDV antiviral inconclusive
COc1cc(SC)ccc1C(=O)N1CCN(Cc2ccccc2)CC1	HCV inh 25.1µM (no result: Vaccinia mCherry, Vaccinia Venus)

High-throughput results: PubChem, National Center for Advancing Translational Sciences (NCATS)
